# Screening results as filed in PubChem.
# Chlamy TAG = algal TAG accumulation induction; Chlamydomonas reinhardtii TAG, Nile Red fluorescence, 72 h; calls only at 10 µM (by protocol); actives 0.84% (n = 44,000); call rule not given here;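 also: hits raise Nile Red signal meaning more stored TAG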
# * marks the source's active call; other numbers are inactive results; i = inactive; + = active, no number. Only a selection was taken, and hits are over-represented in it overall.
SMILES,Chlamy TAG
Cc1ccc(CN2CCC(C(=O)N(CCO)Cc3ccccc3)CC2)cc1,i
COc1ccc(NC(=O)CCS(=O)(=O)c2ccc(Br)cc2)cc1,i
Cc1ccc2c(c1)C(=O)CC(c1ccccc1Cl)O2 (stereo not given),i
N#Cc1c(-n2ncnc2-c2cccnc2)sc2c1CCCCC2,+
CCC(Sc1nc2ccccc2[nH]1)C(=O)O (stereo not given),i
Cc1c(Cl)ccc(S(=O)(=O)NCCN2CCOCC2)c1Cl,i
C1CCCN(C2CCN(C3CC4CCC3C4)CC2)CC1 (stereo not given),i
COc1ccc(Cc2cnc(NC(=O)Cc3ccccc3)s2)cc1,i
Cc1cccc(OCC(=O)Nc2sc(Cc3ccccc3)c(C)c2C(N)=O)c1,i
c1ccc(N2CCN(Cc3ccsc3)CC2)cc1,+
COc1ccccc1NC(=O)Nc1nnc(CSCc2ccccc2)s1,i
Clc1ccc(OCCOCCN2CCOCC2)cc1Cl,i
COc1ccc(C(=O)Nc2nnc(CCC(=O)c3ccccc3)s2)cc1OC,i
O=C(C1CCN(CCCc2ccccc2)CC1)N1CCCCC1,i
CCc1ccc(CN(C)C2CCN(C)CC2)cc1,+
O=C1CC(N2CCN(c3ccccn3)CC2)C(=O)N1c1ccccc1F (stereo not given),i
O=C(c1ccccc1[N+](=O)[O-])n1nnc2ccccc21,i
COc1ccc(Cl)cc1C(=O)Nc1ccc(NS(=O)(=O)c2ccc(C)cc2)cc1,i
O=C(Nc1ccccc1Cl)c1cccc(Cl)c1Cl,i
